The campaign covered roughly 360,000 compounds. About 11,000 (3.1%) were called active. Not shown: some 2% with an inconclusive outcome. The entries come from a sample that favours actives as a whole. Unmarked numbers belong to inactive results. Rule as the data show it: active = fluorescence intensity above about 16000; inconclusive = no clear call, values can overlap the other calls; inactive = below that.
assay: compound fluorescence in toxin protease inhibitor counterscreen, primary screen, artefact control for toxin protease inhibitor project, biochemical, multiplex microsphere, HTS (AID 624483); conditions: compound autofluorescence counterscreen, microsphere flow cytometry; active compounds read high

Structure (SMILES) | fluorescence intensity
CCS(=O)(=O)c1ccc2oc(SCC(=O)N3c4ccccc4CC3C)nc2c1 (centres undefined) | 8960
CCCC(=O)N1CCC1(C)C(=O)Nc1ccc(-n2cncn2)cc1 (centres undefined) | 4100
CCC(C)NC(=O)CSC1=Nc2ccccc2C2=NC(CCC(=O)NCc3ccco3)C(=O)N12 (centres undefined) | 19500 (active)
CC(Nc1nc(N2CCOCC2)nc2ccccc12)c1ccccc1 (centres undefined) | 4260
CC(C)Oc1cc(F)ccc1-c1cc(C(=O)Nc2ccc(F)cc2)[nH]n1 | 2820
C=CCn1c(COc2ccccc2C)nnc1SCC(=O)O | 2820
c1ccc(COc2nsnc2N2CCOCC2)cc1 | 4190
C(=C\c1ccccc1)/CSc1nnc(-c2cccnc2)n1Cc1ccco1 | 23400 (active)
CCOc1ccc(-c2nc(C)sc2CC(=O)O)cc1 | 22400 (active)
Cn1nc(-c2ccc(Cl)cc2)c2cc(C(=O)NCc3ccco3)sc21 | 5560
Cc1cc(S(=O)(=O)NCC(C)C)ccc1OCC(=O)NC1CC1 | 5980
COc1ccc(-c2cc(NC=O)c3ncc(-c4ccccc4)n3c2)cc1OC | 4190
CCCCc1nnc(NC(=O)CSc2nc(C)cc(=O)[nH]2)s1 | 22200 (active)
CCc1c(O)nc(SCC(=O)Nc2ccccc2)n(C(C)CC)c1=O (centres undefined) | 9640
CNc1cc(-c2c(OC)cccc2OC)ncn1 | 3890
CC(=NC1CCN(Cc2ccccc2)CC1)c1c(O)[nH]c(=O)[nH]c1=O | 22800 (active)
COC(=O)c1ccc2nc(-c3ccc(OC)c(OC)c3)c(Cc3ccccc3)n2c1 | 4370
COc1ccc(-c2cc(-c3ccc(N)cc3)nc(N)c2C#N)cc1OC | 4760
COc1ccc(C(=O)CSc2nnc(COc3ccccc3)n2Cc2ccco2)cc1 | 23900 (active)
Cc1cccc(CCNS(=O)(=O)c2ccc(S(=O)(=O)NC3CCCC3)cc2)c1 | 23700 (active)

Structure (SMILES) | fluorescence intensity
CCOc1ccc2c(c1)cc(CN(C(=O)CC)C1CCCCC1)c1nnnn12 | 3990
Nc1nc2c(ncn2[C@@H]2O[C@H](CNCc3ccc(OCCCN4CCOCC4)cc3)[C@@H](O)[C@H]2O)c(=O)[nH]1 | 6030
COCCNc1ncnc2c1ncn2[C@H]1CN(CCN2CCOCC2)C[C@@H](CO)O1 | 3590
Cn1c(=O)[nH]c(=O)c2c1[nH]c(=S)n2Cc1ccccc1 | 5200
Cn1c(=O)c2c(nc(Br)n2CCSc2nc3ccccc3o2)n(C)c1=O | 20900 (active)
O=C(CSC1=Nc2ccccc2C2=NC(c3ccccc3)C(=O)N12)NCC1CCCO1 (centres undefined) | 2380
C=CCc1cccc2cc(C(=O)NC3CCCC3)c(=O)oc12 | 2230
Cn1c(=O)c2c(nc(N3CCCCCC3)n2CC(O)COc2ccc(Cl)cc2)n(C)c1=O (centres undefined) | 21800 (active)
CC(C)CC1C(=O)N(Cc2cn(Cc3ccco3)nn2)CCS(=O)(=O)N1Cc1ccc(-c2ccc(Cl)c(Cl)c2)cc1 (centres undefined) | 3840
Cc1cc2nc(-c3ccc(Cl)cc3)c(Cc3cccc(F)c3)n2c(C)c1Br | 6020
Cc1[nH]c2ccccc2c1C(=O)CN1CC(C)CC(C)C1 (centres undefined) | 4370
O=C(NC1CCCCCC1)c1cccnc1Sc1ccc(Cl)cc1 | 2130
COc1ccc(NS(=O)(=O)c2ccc(C(=O)Nc3c(C)n(C)n(-c4ccccc4)c3=O)cc2)cc1 | 2940
CN(Cc1ccc2nsnc2c1)Cc1nc(Cc2cccc(F)c2)no1 | 4550
CCCCCCCCOC1OC(CO)C(O)C(O)C1NC(C)=O (centres undefined) | 4290
CCCCC(=O)N(C)c1c(CC)nc2c(OCc3ccc(Cl)cc3Cl)cccn12 | 3970
CCOC(=O)C1=C(CSc2nnnn2C)N(C)C(=O)NC1c1ccccc1 (centres undefined) | 4330
Cc1ccc(NC(=S)N/N=C2/CCCc3c(C)cc(C)cc32)cc1 | 20600 (active)
Cc1cc(NC(=O)CSCC(=O)NC(C)c2ccccc2)no1 (centres undefined) | 5020
O=C(CCc1ccc(S(=O)(=O)N2CCOCC2)cc1)Nc1ccc2ccccc2c1 | 21400 (active)

Structure (SMILES) | fluorescence intensity
CCCNC(=O)C1(C)CCN1C(=O)C1(c2ccccc2)CC1 (centres undefined) | 3570
COc1ccc(C(C)(O)c2nc(-c3ccc(C)c(C)c3)cs2)cc1 (centres undefined) | 3400
CCCCNc1nc2c(c(=O)n(C)c(=O)n2C)n1Cc1cccc(OC)c1 | 4560
COc1cccc(-c2cc3nc(NCCOc4ccccc4Cl)n(C)c(=O)c3s2)c1 | 3580
O=Cc1c(NCCCN2CCCC2=O)c2ccccc2[nH]c1=O | 3940
CN(C)C(=O)c1cccc(-c2cnc3c(NC=O)cc(-c4ccc(C(=O)N5CCOCC5)cc4)cn23)c1 | 3080
COc1ccc(C(=O)Nc2nc(-c3ccc(S(=O)(=O)N4CCOCC4)cc3)cs2)cc1 | 20400 (active)
CN1OC[C@@H]2CN(S(=O)(=O)c3cccc(C(F)(F)F)c3)[C@H](c3ccc(-c4cc5ccccc5o4)cc3)C[C@@H]21 | 3760
N=c1c2c3c(sc2nc2n1CCCCC2)CCCC3 | 2860
CC/C(C)=N/Nc1nc2sc3c(c2c(=O)[nH]1)CC(C)(C)OC3 | 3170
OC(c1ccc(F)cc1)c1ncc(-c2cccc(C(F)(F)F)c2)[nH]1 (centres undefined) | 2920
CCCNC(=O)c1cc2c(c(-c3cccc(-c4ccc(C#N)cc4)c3)n1)[C@@H](CCO)N(C(=O)CC)C2 | 4490
CCSc1nc(=S)n(CC)c(C)c1C(C)=O | 19400 (active)
CCc1nc2c(OCCOc3ccccc3)cccn2c1N(C)C(=O)c1ccccc1F | 3430
CCOc1ccc(-n2c(O)c(/C=N/Nc3nc(C)cc(C)n3)c3ccccc3c2=O)cc1 | 4560
O=C(Nc1nnc([C@H]2C[C@H](O)[C@@H](CO)O2)s1)c1cccc(Cl)c1 | 3090
CCOc1ccc2[nH]c(=S)sc2c1 | 5910
O=C(CN1CCN(S(=O)(=O)c2ccc(Cl)s2)CC1)NCc1ccc(Cl)cc1 | 19600 (active)
Cn1c(SCc2ccc(F)cc2)nnc1-c1ccncc1 | 4260
